Consider 40 compounds from PubChem BioAssay (Tox21).

The structures appear in SMILES notation. Calls of active or inactive are those of the source. Where a call stands in place of a potency, no number is given. The call rests on the fitted dose curve; in most records, active means well fitted curve in the direction sought with a large enough effect in the repeat runs; inconclusive means weak or mixed curves; inactive means flat fitted curve, though single readings scatter.

A short description of the assay: qHTS assay to test for compound auto fluorescence at 460 nm (blue) in HEK293 cells (AID 720678). To be noted: blue autofluorescence 405/460 nm; series mostly up to 91.3 µM. The text has this: National Center for Advancing Translational Sciences [NCATS]
NIH Chemical Genomics Center [NCGC]
U.S. Environmental Protection Agency [EPA]
National Institutes of Environmental Health Sciences [NIEHS]
National Toxicology Program [NTP]
U.S. Food and Drug Administration [FDA]
Compound auto fluorescence often interferes with screening of the compound library against various biological targets and signaling pathways. Some of these compounds may have fluorophoric properties. Such properties may interfere with the assay outputs resulting in false positives and/or negatives. To decrease such complications and ensure the compound activities are relevant in terms of biological response, the Tox21 10K compound library was screened for auto fluorescence.
From the fluorophores used as reporter signals in our screening assays, the auto fluorescence equivalencies of compounds against three fluorophores have been evaluated: Triamterene, Fluorescein and Rose Bengal sodium for blue, green and red fluorescence, respectively. The fluorescence intensities were measured using Excitation/Emission wavelengths at 405/460nm, 485/535nm and 540/590nm for blue, green and red labels, respectively. This assay includes the blue fluorescence data.
Tox21 Assay Protocol Summary:
2,000 HEK293 cells in 5 uL of culture medium containing 10% dialyzed FBS per well were dispensed into black wall/clear bottom 1536-well plates using a Multidrop Combi Dispenser (Thermo Scientific). The assay plates were incubated for 4-5 hr at 37C to allow cell attachment to the well bottom, followed by the transfer of 23 nL compound or DMSO vehicle by a pintool work station (Kalypsys, San Diego, CA). After the assay plates were incubated overnight at 37C and 5% CO2, fluorescence intensities in the assay plates were measured by an Envision (PerkinElmer, Shelton, CT) plate reader using three labels for measuring blue, green and red fluorescence at […] 460, 535 and 590nm respectively.
Take `C=C(C)C(=O)NCCC[N+](C)(C)C`: the Potency result was “inactive”. Still for that read-out and setting: next, `CCCCCCOC(=O)c1ccccc1O`: “inactive”; `CC/C=C\C#N`: “inactive”. Still for that read-out and setting: with `C=CC(=O)N1CCOCC1` the entry was “inactive”; with `Cc1nc(-c2ccc(OCC(C)C)c(C#N)c2)sc1C(=O)O`, “inactive”; with `OC/C=C/c1ccccc1`, “inactive”. In the case of `NC(=O)c1ncn([C@@H]2O[C@H](CO)[C@@H](O)[C@H]2O)c1O`, the Potency entry is “inactive”. The same measure, in the same setting: next, `CCC(=O)Nc1cccc(N)c1`: “inactive”. For `NC(=S)Nc1cccc2ccccc12`, the fluorescence, % of triamterene is -0.0445% [at 3.72 µM] (inactive).

As for `CCOC(=O)Nc1ccc2c(c1)N(C(=O)CCN1CCOCC1)c1ccccc1S2`, the fluorescence, % of triamterene is -0.0312% [at 18.6 µM] (inactive). For `Nc1cc(N)cc(C(=O)O)c1`, the Potency entry was “inactive”. On the same count and under the same terms, with `OC1OC[C@@H](O)[C@H](O)[C@H]1O` (stereo not given in full) the entry was “inactive”; with `[O-][N+](=Nc1ccccc1)c1ccccc1`, “inactive”; with `C=CCOCC(O)CS(=O)(=O)O` (stereo not given), “inactive”. On the same count and under the same terms, next, `CC(C)CCCC(C)CCCC(C)CCCCC(C)CCCC(C)CCCC(C)C` (stereo not given): “inactive”; `Fc1ccccc1-c1ccccc1`: “inactive”; `CC(C)c1cccc(O)c1`: “inactive”.

As for `COc1ccc(COC=O)cc1`, the Potency result is “inactive”. Still for that read-out and setting: next, `C=C(C)[C@H]1CC=C(C)CC1`: “inactive”. Still for that read-out and setting: with `CNc1ncnc2nc[nH]c12` the entry was “inactive”. On the same count and under the same terms, with `Cc1onc(-c2ccccc2)c1-c1ccc(S(N)(=O)=O)cc1` the entry was “inactive”.

For the compound `CCCCC1CCCCC(=O)O1` (stereo not given), the Potency result was “inactive”. On to `C=C(C)C(=O)OCCCCCCCCCCCCCCCCCC`, for which the fluorescence, % of triamterene was -0.0754% [at 18.6 µM] (inactive).

For `CCCCCCC(=O)OCC`, the Potency entry was “inactive”.

As to `CCOC(=O)Cn1c(=O)sc2cccc(Cl)c21`, the Potency entry was “inactive”. Same read-out and setting: next, `CC(C)c1cccc(C(C)C)c1N`: “inactive”. On the same count and under the same terms, with `COc1cc(C(=O)N2CCOCC2)cc(OC)c1OC` the entry was “inactive”; with `CC(C)COC(=O)c1ccccc1O`, “inactive”.

For the compound `CN(C)CCn1nnnc1SCC1=C(C(=O)O)N2C(=O)[C@@H](NC(=O)Cc3csc(N)n3)[C@H]2SC1`, the fluorescence, % of triamterene was 0.477% [at 18.6 µM] (inactive). As to `O=S(=O)(O)c1ccccc1O`, the Potency entry is “inactive”.

On to `C=CCn1c(=O)n([C@@H]2O[C@H](CO)[C@@H](O)[C@H]2O)c2nc(N)[nH]c(=O)c21`, for which the Potency entry is “inactive”. Same read-out and setting: next, `CC(=O)OC(C)(C)C`: “inactive”. Same read-out and setting: with `O=C(O)c1ccc[n+]([O-])c1` the entry was “inactive”. The same measure, in the same setting: next, `O=[N+]([O-])c1ccc(CCO)cc1`: “inactive”; `CN(C)C(=O)Nc1ccccc1`: “inactive”; `CC(C)c1ccc2oc3nc(N)c(C(=O)O)cc3c(=O)c2c1`: “inactive”. Turning to `C[C@H](O)C(=O)Nc1c(I)c(C(=O)NC(CO)CO)c(I)c(C(=O)NC(CO)CO)c1I`, the fluorescence, % of triamterene was -0.0154% [at 18.6 µM] (inactive).

Regarding `COC(=O)[C@H]1[C@H]2C[C@@H]3c4[nH]c5cc(OC)ccc5c4CCN3C[C@H]2C[C@@H](OC(=O)COc2ccc(OC)cc2)[C@@H]1OC`, the Potency result is “inactive”.

Turning to `CCCCCCCCCCCCCCCCCC(=O)OCCCCCCCCCCCCCC(C)C`, the Potency result is “inactive”. Take `CCCc1ccccc1O`: the Potency result is “inactive”.
